Bioassay records from PubChem.
HCV inh: HCV inhibition; 340,000 compounds, 3.4% hits; Potency, µM (highest dose often 41.8 µM), usual class: inhibitors; Huh7.5.1 HCVcc-Cre infection, luciferase reporter, 44 h
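Compounds are dispensed onto cells plated 4 h earlier at 1,000 per well, with HCVcc-Cre virus (about 0.5 moi) added next. Following 44 h of culture, luminescent signal is measured for 15 sec after 15 min with substrate at room temperature.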
Shiga toxin inh: blocks Shiga toxin action in Vero cells | 290,000 compounds, 9.2% hits | inhibition, % at 38.7 µM | Vero cells, Shiga toxin protein synthesis inhibition reporter; in the data active means inhibition mostly above about 28%, no sharp cut-off; inactive means mostly below about 43%
Pf growth 96h: inhibits malaria parasite growth, 96 h; P. falciparum luciferase reporter growth, 96 h; Potency, µM (top dose mostly 28.7 µM), most hits filed as inhibitors; 320,000 compounds, 6.9% hits
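Readout is luminescence from an integrated firefly luciferase in P. falciparum. Red cells, 2% hematocrit and 0.05% parasitemia final, were cultured with compound through two parasite generations (96 hours) at 37 C, 5% CO2.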
Pf growth 48h: P. falciparum growth inhibition at 48 hours (one generation); P. falciparum luciferase growth in erythrocytes, 48 h; Potency, µM (highest dose often 28.7 µM), usual class: inhibitors; 310,000 compounds, 5.9% hits; AID 504832
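Compounds are pin-transferred into medium, infected erythrocytes (2% hematocrit, 0.1% parasitemia final) are added, and plates sit one parasite generation at 37 C in 5% CO2. Detection reagent is then added and luminescence measured.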
AMA1-RON2 inh: disrupts binding of P. falciparum AMA1 to RON2. Potency, µM (titrated, usually from 58.2 µM), most hits filed as inhibitors. AID 720542. 360,000 compounds, 0.2% hits. AlphaScreen AMA1-biotinylated RON2 peptide binding; further: nearly all actives have a fitted effect of over 45% in size
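AMA1 (3D7) with his tag at 25 nM final met compounds first, then biotinylated RON2 peptide at 25 nM; detection used donor plus acceptor beads, 10 µg/mL apiece, read by AlphaScreen after 30 min at room temperature.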
CHX counter: counter-screen for Shiga toxin inhibitors: cycloheximide protein synthesis inhibition | cell reporter, cycloheximide protein synthesis inhibition counterscreen | max response, % | 300,000 compounds, 12% hits; in the data active means max response mostly above about 13%, no sharp cut-off; inactive means mostly below about 14%; further: read at 38.3 µM for the half of the compounds with a filed dose
Large screens that a line does not name were inactive. An excerpt weighted towards active compounds, which were near 21% of everything screened. Unless noted, the call rests on the fitted dose curve; in most records, active means well fitted curve in the direction sought with a large enough effect; inconclusive means small, poorly fitted or top-dose-only effect, or another doubt; inactive means no such curve, though single readings can be large; an effect the other way counts as inactive or inconclusive.

Cc1ccccc1N1CCN(C(=O)CCN2C(=O)c3ccccc3C2=O)CC1	Shiga toxin inh 49.1, CHX counter 22.6
O=C(C1CCN(C2CCN(Cc3ccc4c(c3)CCO4)CC2)CC1)N1CCOCC1	HCV inh inconclusive, Pf growth 96h 12µM
O=C1C=CC(=O)N1	HCV inh inconclusive (no result: Shiga toxin inh, CHX counter)
CCN(CC)c1ccc(C(=S)NCc2ccccc2)cc1	Pf growth 96h inconclusive
CC(C)(C)c1nnc(N/N=C/c2ccccc2)n(N)c1=O	CHX counter 11.0
Nc1nc(CSc2ccccc2)nc(N2CCCCC2)n1	Shiga toxin inh 138.3, CHX counter 50.9
CC(=O)c1ccc(N2Cc3ccccc3/C2=N\C(=O)Nc2ccc(Cl)cc2)cc1	Shiga toxin inh 33.0, CHX counter 43.2
COc1ccc(OC)c(-c2csc(N(Cc3ccco3)C(=O)c3cccs3)n2)c1	HCV inh 13µM, Pf growth 96h inconclusive, Pf growth 48h 9.3µM, AMA1-RON2 inh inconclusive
CC[C@H]1C(=O)[C@@H](Cc2ccccc2)[C@@H]2CCN3C(=O)CCC[C@H]1[C@H]23	none (no result: Shiga toxin inh, Pf growth 96h, Pf growth 48h, CHX counter)
C/C(=N\Nc1nc(N2CCCCC2)nc(N2CCOCC2)n1)c1cccs1	HCV inh 10µM
Cc1cccc(Nc2ncc3c(n2)CC(c2ccco2)CC3=O)c1 (stereo not drawn)	CHX counter 15.1
CCOC(=O)C1(C)NC(c2cccs2)C2C(=O)N(c3ccc(C)cc3)C(=O)C21 (stereo not drawn)	none
COc1cccc(C2/C(=C(\O)c3ccc4c(c3)OCCO4)C(=O)C(=O)N2Cc2cccnc2)c1 (stereo not drawn)	none
CCc1ccc(CNC(=O)c2ccc3nc(C4CCCCC4)oc3c2)nc1	Shiga toxin inh 33, Pf growth 48h inconclusive, CHX counter 46 (no result: HCV inh, AMA1-RON2 inh)
Cc1ccc(NC(=O)CCC(=O)N/N=C/c2ccccc2O)cc1	none
CCc1nc2sc3c(c2c(=O)o1)CCCC3	none
COc1ccc(-c2[nH]c(-c3ccc(C)cc3)nc2SCC(=O)NCc2ccco2)cc1OC	none (no result: Pf growth 48h)
CC(C)C(O)(C#CCN1CCCCCC1)c1ccccc1 (stereo not drawn)	Pf growth 48h inconclusive, CHX counter 14
CC1(C)CC(NC(=O)COc2ccccc2Cl)CC(C)(C)N1	Shiga toxin inh 95.1, CHX counter 28.0
COc1ccccc1OC(C)C(=O)Nc1nc(-c2ccc(S(=O)(=O)N3CCOCC3)cc2)cs1 (stereo not drawn)	HCV inh inconclusive, Pf growth 96h 12µM, Pf growth 48h inconclusive
CC(C)c1ccc(NC(=O)COc2ccc(F)cc2C(=O)c2cnn(-c3ccccc3)c2)cc1	HCV inh inconclusive, Shiga toxin inh 120, Pf growth 96h inconclusive, CHX counter 73
c1ccc(-c2nc(NCCCN3CCOCC3)c3ccccc3n2)cc1	HCV inh inconclusive, Pf growth 48h inconclusive (no result: Pf growth 96h)
COc1ccc(OC)c(Nc2ncnc3c2cnn3-c2cccc(C)c2)c1	HCV inh inconclusive, Pf growth 96h inconclusive
CC1CCC(=O)N(CCSc2ccccc2)CC1 (stereo not drawn)	Shiga toxin inh 36.8, CHX counter 25.0
Cc1noc(C)c1NC(=O)N(C)C[C@@H]1Oc2ccc(NC(=O)C3CCCCC3)cc2C(=O)N([C@@H](C)CO)C[C@H]1C	none (no result: Shiga toxin inh, Pf growth 96h, Pf growth 48h, CHX counter)
COc1ccc(NC(=S)N2CCN(S(=O)(=O)c3ccc(OC)cc3)CC2)cc1	Pf growth 48h inconclusive
CCc1csc(CCNC(=O)C2CCC(=O)N(CCc3cccc(F)c3)C2)n1 (stereo not drawn)	none
COC1OCC(O)C(NC(=O)N(C)N=O)C1O (stereo not drawn)	none (no result: HCV inh, Shiga toxin inh, Pf growth 96h, Pf growth 48h, CHX counter)
COc1ccccc1OCCn1cc(/C=C(\C#N)C(=O)NCc2ccco2)c2ccccc21	Pf growth 48h inconclusive
Cc1c(N=C2N=C(NC(=O)c3ccc(F)cc3)c3ccccc32)c(=O)n(-c2ccccc2)n1C	Pf growth 48h 7.4µM
Cc1cccnc1NC(=O)c1nn(C)c2c1CS(=O)(=O)c1ccccc1-2	none
COCCN(C(=O)COC(=O)CCC(=O)c1ccc(Cl)cc1)c1c(N)n(Cc2ccccc2)c(=O)[nH]c1=O	none
O=C(c1cc2cc(Cl)ccc2[nH]1)N1CCC2(CC1)OCCO2	HCV inh inconclusive, Shiga toxin inh 30, Pf growth 96h inconclusive, CHX counter 28
Cc1cc(C)c(NC(=S)NC(NC(=O)c2ccccc2)C(Cl)(Cl)Cl)c(C)c1 (stereo not drawn)	Pf growth 48h 3.29µM
CCOc1ccc(/C=C/C(=O)c2cc(Br)ccc(=O)c2O)cc1	HCV inh inconclusive, Pf growth 96h 9.3µM, Pf growth 48h 10µM, AMA1-RON2 inh inconclusive
O=C(CN(c1cccc([N+](=O)[O-])c1)S(=O)(=O)c1ccccc1)NCc1cccnc1	Pf growth 96h inconclusive
COCCCNc1nc2c([nH]1)c(=O)[nH]c(=O)n2C	none
